Among the data in article PMC7819943, “Rice protein-binding microarrays: a tool to detect cis-acting elements near promoter regions in rice” are binding signal values, retold here.

The full ranking holds about 68,000 sequences; the median of “fluorescence intensity (a.u.)” is about 9,100, and the highest 2% start at about 16,000. The full list was thinned out, with the highest values kept by preference.

The target of the assay is OsWRKY34 (Oryza sativa, UniProt Q0JBA9 1-250). In words: protein-binding microarray (RPBM); PBS, 2% BSA, 51.3 ng/ul salmon testes DNA, 50 uM zinc acetate, 200 nM TF, 25 C, 1 h; high values mean tight binding. To be noted: protein: recombinant; tags: N-terminal polyhistidine and DsRed monomer fusion (pET32a); label: CyDye5-dUTP incorporated in the synthesized complementary strand; 3' TTTTT single-stranded linker to array surface; dsDNA, one strand shown. The method, boiled down: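 Using Ni–NTA, transcription factors fused N-terminally to polyhistidine and DsRed were purified after expression in E. coli BL21-CodonPlus. These were incubated at 200 nM with a blocked, double-stranded custom Agilent array for 1 h at 25 °C in a buffer containing 50 µM zinc acetate, and the array was washed. The binding signal is per-feature fluorescence intensity (arbitrary units) on an Axon 4000B scanner.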
Sequence of OsWRKY34 (Q0JBA9 entry or part of it): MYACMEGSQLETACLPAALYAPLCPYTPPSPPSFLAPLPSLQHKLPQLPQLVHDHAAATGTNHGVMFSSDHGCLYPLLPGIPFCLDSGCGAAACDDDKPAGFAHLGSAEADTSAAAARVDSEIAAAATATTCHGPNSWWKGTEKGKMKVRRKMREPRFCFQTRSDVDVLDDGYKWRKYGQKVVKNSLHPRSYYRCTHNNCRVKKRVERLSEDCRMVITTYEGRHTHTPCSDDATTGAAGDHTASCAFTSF
Take “TGTGGTGCGTCTCCTCGTGCAGTTTTTGCCCTTGATTTGACGGAGTCACCTAGTGCAG”: the binding signal was 11800 fluorescence intensity (a.u.).

Take “TGTTCTGGTTCGGATCTGAGCGGGTGTTGGGTGTTTTCAACGGAGTCACCTAGTGCAG”: the binding signal is 9230 fluorescence intensity (a.u.). The value for “TCTCTCTCCTTTTGTTGCTTCCATTTCTCGTTCTTGCACGCGGAGTCACCTAGTGCAG” was 10500 fluorescence intensity (a.u.); that for “CACGATGATTGTTGCTGCACCATAGTCTCCATGTGTGTACCGGAGTCACCTAGTGCAG” was 8410 fluorescence intensity (a.u.).

Regarding “CCTTCGATTGACCTCCTCATCCTCTTCCCCTGCTTTCTTTCGGAGTCACCTAGTGCAG”, the binding signal is 9720 fluorescence intensity (a.u.). Consider “AGATGGTGTTTGGATGGGAGGGATTTATTTTAGTCCCTCTCGGAGTCACCTAGTGCAG”, for which the binding signal is 10200 fluorescence intensity (a.u.).

In the case of “GCATTCGTTTCAGGCTGTTCCCAACCTCTCTCCCTTGTTTCGGAGTCACCTAGTGCAG”, the binding signal was 12000 fluorescence intensity (a.u.). The value for “AACCCATTTTCTGCTCTGCTCTTGCTTTGCTTTGCATTTCCGGAGTCACCTAGTGCAG” was 14000 fluorescence intensity (a.u.); that for “TGGAAAGAGGAGGGCGGGGAGAGGACTGGGGAGGGCGGGGCGGAGTCACCTAGTGCAG” was 17700 fluorescence intensity (a.u.); that for “TTGGATCGTTTGCTTTTCTTTGCCTTTCTTTTGGATTTCTCGGAGTCACCTAGTGCAG” was 11700 fluorescence intensity (a.u.). As for “AGTTTTTTTTTCAGCTTTTTGGTTTCTTTTGCTGTTGTTTCGGAGTCACCTAGTGCAG”, the figure is 10300 fluorescence intensity (a.u.); as for “CCTCTATTTCATATTATACGTCGTTGACTTTTTTCTTAGTCGGAGTCACCTAGTGCAG”, 17400 fluorescence intensity (a.u.); as for “CCTCTTTATTCCATTAGCTTTTTTCATCTTCTGCTCCATCCGGAGTCACCTAGTGCAG”, 10500 fluorescence intensity (a.u.). Take “TTCGTGTTTTGCTGGAGTTGGAGTTGCTGCATTGGGTTTACGGAGTCACCTAGTGCAG”: the binding signal is 10700 fluorescence intensity (a.u.). As for “CCTCGTTCTTCTTCTTCTCTCTCTGGTTTTACATTTTTACCGGAGTCACCTAGTGCAG”, the figure is 10300 fluorescence intensity (a.u.); as for “GAATCCACCGCATTTTTCCGCCGCCCCACGCGGCGCCACCCGGAGTCACCTAGTGCAG”, 19700 fluorescence intensity (a.u.). As for “GTTACATTCTTGTTCAGTCCTCACTACTCATCCCTACAATCGGAGTCACCTAGTGCAG”, the figure is 11500 fluorescence intensity (a.u.); as for “GACTCGGCGGCCTCTGCTCCTCCGCTCGTTCCTCTCCCGACGGAGTCACCTAGTGCAG”, 11100 fluorescence intensity (a.u.); as for “AAGGACCCGTTCTATCTGGTTTTGCGGTTGAAGGATAGAACGGAGTCACCTAGTGCAG”, 28000 fluorescence intensity (a.u.). The value for “ATCTTCCCTTACAGTGACATCCTTTGTTCTTGCCGTCTCTCGGAGTCACCTAGTGCAG” was 17600 fluorescence intensity (a.u.). For “AATGGTCAAACACGTATTTAAAAAGTCAACGGTGTCAAACCGGAGTCACCTAGTGCAG”, the binding signal is 14100 fluorescence intensity (a.u.). As for “TCTCCTCCATCATCGCAGCCAACTCCAACATCCTGAGCTCCGGAGTCACCTAGTGCAG”, the figure is 9510 fluorescence intensity (a.u.).

In the case of “GGGATGGATGTGCTGGGTTGGTGGCTGGTTGGCTGGCCGGCGGAGTCACCTAGTGCAG”, the binding signal is 11000 fluorescence intensity (a.u.). Turning to “GGGTCTAACTCTAAGAGTATTGGGTACCCCTTATCGTTAACGGAGTCACCTAGTGCAG”, the binding signal is 8360 fluorescence intensity (a.u.).

Take “AATGTATAGGTGGTCCCGTGCTTTTGTATTGTGTTTGCGTCGGAGTCACCTAGTGCAG”: the binding signal is 10400 fluorescence intensity (a.u.). Regarding “ACCAGCTTTCTTTCTCGTGCTTTCCTCTTCTTCTTTTTTTCGGAGTCACCTAGTGCAG”, the binding signal is 10900 fluorescence intensity (a.u.). As for “GGAGGTGGGAGTGGGCAGTGGCTCGGCTCGTCGTCCTGGGCGGAGTCACCTAGTGCAG”, the figure is 8780 fluorescence intensity (a.u.); as for “TATATATATATATATATATATATATATATATATAAAGAGACGGAGTCACCTAGTGCAG”, 11100 fluorescence intensity (a.u.). In the case of “GGGTGGAGGAGGGGACTTCGGGAGGGCGGTGGCGAGGGCGCGGAGTCACCTAGTGCAG”, the binding signal was 16400 fluorescence intensity (a.u.).

In the case of “GGCGGCGGCGGAGGAGGAGGAGGGGAGGGGAGCACGAGCGCGGAGTCACCTAGTGCAG”, the binding signal is 17400 fluorescence intensity (a.u.). The value for “TAGTATTTTTTTCCTTGGTTTTGTTTCTATCTCCTCTGACCGGAGTCACCTAGTGCAG” was 9480 fluorescence intensity (a.u.).

Regarding “CACACACACAAATCCACAAGTAGACATCCTTCCATGTCTTCGGAGTCACCTAGTGCAG”, the binding signal was 8380 fluorescence intensity (a.u.).

“TTGGGTTGGGTCTTGGGTTTGGTGGTTTGAATTTGGTGTGCGGAGTCACCTAGTGCAG”: the binding signal is 13100 fluorescence intensity (a.u.). As for “CATTTTATTGTGAACTTTTTCCTTTTAAACTCGATGTTTACGGAGTCACCTAGTGCAG”, the figure is 10700 fluorescence intensity (a.u.).

With “GGTCCGGCGGAAGTAGGGGCGGAAGTGCGGGCGGGAGATGCGGAGTCACCTAGTGCAG”, the binding signal was 9700 fluorescence intensity (a.u.). The value for “AGGGAATTTCCCGTTCTTGCGCTCCTGGATTTCTTGCCCACGGAGTCACCTAGTGCAG” was 9560 fluorescence intensity (a.u.); that for “AGGTGGTGTAGCGCGCGCGGGTGGGGTTGGGTTACGTGGTCGGAGTCACCTAGTGCAG” was 15600 fluorescence intensity (a.u.).

Consider “ATATATATATATATATATATATTTTGTCTTGAGTGGTTTGCGGAGTCACCTAGTGCAG”, for which the binding signal is 11700 fluorescence intensity (a.u.). As for “ACCTGACTAGCAAGCAACAATCATGTAACTTTTCACCTTTCGGAGTCACCTAGTGCAG”, the figure is 8070 fluorescence intensity (a.u.); as for “GCTTCCTCGGCCTCGGGCCGCGTCTCCATGGTCGACTTGACGGAGTCACCTAGTGCAG”, 11200 fluorescence intensity (a.u.). Regarding “ATATTTGATGCCGTTGACTTTTTAAAATATATTTGATCATCGGAGTCACCTAGTGCAG”, the binding signal is 16400 fluorescence intensity (a.u.).

Regarding “CATGTTGTTCTGTTTGATGTTGCCCACTACGGTCTTTAGTCGGAGTCACCTAGTGCAG”, the binding signal was 10900 fluorescence intensity (a.u.).
